# Source: ChEMBL document CHEMBL4513216, “Probing the Open Global Health Chemical Diversity Library for Multistage-Active Starting Points for Next-Generation Antimalarials” (ACS Infect Dis, 2020)
# In all, about 69,000 compounds went through this assay and about 8,600 (12%) showed an effect of 50% or more. The entries come from a sample that favours strong results as a whole.
# Tested on: Plasmodium berghei
# Assay: Screen against P. berghei liver stage (PbLuc), transformed with Luciferase, at 10uM
# Format: functional, HepG2
# Conditions: tested at 10 uM
row,Compound,INHIBITION
1,CCc1noc(C)c1C(=O)N1CCCC1c1c(C)nn(C)c1C (stereo unspecified),31.8%
2,NC(=O)NC(=O)CCN1CCCC1c1nc(C2CCCCC2)co1 (stereo unspecified),-5.33%
3,O=C(Nc1cc(Cl)ccc1N1CCCCC1)c1ccccn1,56.3%
4,CC(=O)N1CCO[C@@H]2CN(C(=O)NCc3cccnc3)CC[C@@H]2C1,12.1%
5,Cc1cc(N2CCC(N(C)C(=O)c3ccccc3F)CC2)nc(C)n1,56.1%
6,Cc1ccn(-c2ccc(NCc3cccnc3N3CCCCC3)nn2)n1,34.4%
7,Cc1nc(N2CCCC2)ncc1C(=O)Nc1ccc(Br)cc1,-10.2%
8,CN(C)[C@@H]1CCN(C(=O)c2cccc(C#N)c2)[C@H]1Cc1cnn(C)c1,27.6%
9,CC(C)NC(=O)CNC(C)c1c(F)cccc1Cl (stereo unspecified),31.2%
10,N#Cc1ccc(N2CCN(C(=O)c3cc(C4CC4)[nH]n3)CC2)c(F)c1,80.8%
11,CC(C)n1ccc(C(=O)NCC(O)c2c(Cl)cccc2Cl)n1 (stereo unspecified),24.3%
12,Cn1nccc1-c1nnn2c1COCC(CNCC1CC1)C2 (stereo unspecified),45.7%
13,CN(C)S(=O)(=O)NC1CC(=O)N(c2ccccc2Cl)C1 (stereo unspecified),25.8%
14,O=S(=O)(c1ccccc1)N1CCC2(CCCN2Cc2cccc(Cl)c2)C1 (stereo unspecified),61.8%
15,Cc1nnc(NCc2ccccc2S(=O)(=O)N(C)C)c(C#N)c1C,15.92%
16,CNCC(=O)N1CCCC(c2cccc(Nc3nc(C)cc(C)n3)n2)C1 (stereo unspecified),33%
17,NC(=O)C1CCN(CC(=O)NCCn2cc(Cl)cn2)CC1,45.2%
18,COc1cccc(-c2ccnc3nc(N4CCCCC4)[nH]c(=O)c23)c1,14.3%
19,O[C@]12CCNC[C@H]1CN(c1ccnc3ccccc13)CC2,56.7%
20,Cc1ccsc1CN1CCc2c(nc(N3CCCCC3C)[nH]c2=O)C1 (stereo unspecified),85.7%
21,CC(C)c1nc(C2CCCN(C(=O)c3ccc4nncn4c3)C2)no1 (stereo unspecified),-43.6%
22,CCCC(NC(=O)NCc1cccc(N(C)C)n1)c1ccccn1 (stereo unspecified),58.5%

row,Compound,INHIBITION
1,CN(C)C(=O)c1cccc(C2CCN(c3ncccn3)CC2)n1,-19.7%
2,CN(C)CC(=O)N1CCc2ncnc(-c3cncnc3)c2CC1,6.83%
3,Cc1cnn(CCNCc2cc(C#N)ccc2F)c1,34.15%
4,CC(C)CC(=O)N[C@H](C)c1c(-c2ccc(Cl)cc2)noc1C(=O)O,7.5%
5,CC(C)CN1C[C@@H]2C[C@H](C(=O)Nc3cccnc3)[C@H](C1)O2,2.27%
6,O=C(c1ccco1)N1C[C@H]2CN(Cc3cccc(F)c3)C(=O)[C@H]2C1,1.94%
7,Cc1nc(C)c(C(=O)N2CCc3c(C)cccc32)o1,5.91%
8,Cc1occc1C(=O)N1CCC(C(O)c2ccc(Cl)cc2)CC1 (stereo unspecified),-49.3%
9,CC(C)OCCCNC(=O)C1CCCN(c2ccc3nncn3n2)C1 (stereo unspecified),32.3%
10,CC(C)c1cc(NCC(C)N2CCCC2)n2nccc2n1 (stereo unspecified),65.1%
11,CCS(=O)(=O)Cc1nc(-c2cnn3c(C)cc(C)nc23)no1,70.5%
12,O=C(CSCC1CC1)N1CCCN(Cc2ccc(F)cc2)CC1,23.9%
13,CCc1ncc2c(n1)CN(CCCc1nc3ccccc3o1)CC2,38.5%
14,Cn1c(NCC(O)c2ccccc2F)c(C#N)c(=O)n(C)c1=O (stereo unspecified),-5.25%
15,Cc1nc(N)c2ccc(C3CCCN3)nc2n1 (stereo unspecified),26.55%
16,O=C(NCc1nnc2n1CCC2)NCC1(c2cccc(F)c2)CC1,-14.6%
17,O=C1CN(Cc2cc(O)c3cccc(F)c3n2)CCN1C1CCCC1,37.7%
18,Cc1ccsc1CNC1CCCc2c1cnn2C (stereo unspecified),-2.19%
19,O=C1COC2(CCN(c3cccc(F)c3)CC2)CN1Cc1ccccn1,42.3%
20,Cc1nc(C)n(CCNS(=O)(=O)NCc2ccccc2)n1,49.9%
21,CC(=O)N1N=C(c2ccccc2)OC1C(=O)NCCc1cccc(F)c1 (stereo unspecified),-18.2%
22,O=C(c1ccsc1)N1C[C@H]2CN(Cc3cccnc3)C(=O)[C@H]2C1,4.61%

row,Compound,INHIBITION
1,COc1ccc(OC2CCN(c3ccncc3)CC2)cc1,55.1%
2,CCC1c2ccsc2CCN1C(=O)NCCc1ccccn1 (stereo unspecified),0%
3,CNC(=O)[C@@H](c1ccccc1F)N1CCC[C@H]1C(=O)NC1CC1,0.734%
4,O=S1(=O)NC(C2CCCN(S(=O)(=O)N3CCCC3)C2)=Nc2ccccc21 (stereo unspecified),4.535%
5,Cc1cc(C(=O)N2CCCC(C(=O)c3cccs3)C2)c(=O)[nH]c1C (stereo unspecified),33.3%
6,Cn1c(=O)oc2cc(Nc3nccnc3C#N)ccc21,36.5%
7,O=C(NCCOCC(F)(F)F)c1ccc(-c2ccccc2)[nH]c1=O,14.4%
8,CN1CCN(Cc2cnc3n2CCN(CCc2ccccc2)C3)CC1,-18.2%
9,COCc1nc(CNC2CCC3(CCNCC3)CC2)no1,12.1%
10,COc1ncccc1C(=O)N1CC[C@H]2C[C@H](c3ccncn3)O[C@@H]2C1,52%
11,Cn1ncc2c1C(COCC1CC1)CN(Cc1ccoc1)C2 (stereo unspecified),35.8%
12,CC(C)N1CCCC(C(=O)N(C)CCCc2cnn(C)c2)C1 (stereo unspecified),51%
13,Cc1nccn1-c1ccc(NS(=O)(=O)c2cccnc2)cn1,6.94%
14,Cc1c(C2CCCN(C(=O)OC(C)(C)C)C2)n2c(nc1=O)CCC2 (stereo unspecified),13.5%
15,Cc1ccc(CNc2ccccc2-n2ccc(C)n2)nc1,40.5%
16,CC(C)CNC(=O)c1ccc2nnc(C3CCN(S(C)(=O)=O)C3)n2c1 (stereo unspecified),40.9%
17,CCC(N)c1ccccc1OCC(=O)N1CCCC1 (stereo unspecified),-42.3%
18,CCN(Cc1cc(Cl)ccc1OC)Cc1nccn1C,15.3%
19,CN(C)C(=O)CNC(=O)Nc1cccc(Cl)c1SC(F)F,23.2%
20,OCC1CCCN1c1cc(NCc2cccs2)ncn1 (stereo unspecified),31.3%
21,O=C([C@H]1CC[C@@H]2[C@@H](CCN2Cc2ccc(F)cc2)O1)N1CCCO1,-11.6%
22,CCC(NC1CSCCSC1)c1ccc(S(C)(=O)=O)cc1 (stereo unspecified),29.4%

row,Compound,INHIBITION
1,Cc1noc(C)c1CN(C)c1nc(C2CCCC2)nc2c1cnn2C,20%
2,OC(COCc1cccs1)Cn1cc(Cl)cn1 (stereo unspecified),75.2%
3,O=C(c1ccco1)N1CCO[C@@H]2CNCC[C@@H]2C1,-0.388%
4,CC(Nc1cnn(C)c(=O)c1Cl)c1ccc(F)cc1 (stereo unspecified),65.9%
5,O=C(O)CCc1ccc(S(=O)(=O)Nc2cnn(CC(F)(F)F)c2)cc1,28.1%
6,CCN(CC)C(=O)CCNC(=O)N(C)Cc1ccc(SC)c(OC)c1,8.97%
7,Cn1cc(CN2CCCC(CCc3ccc(F)cc3)C2)cn1 (stereo unspecified),59.2%
8,Cc1cc(C2CCC2)nc(N2CC(n3cccn3)C2)n1,-9.91%
9,Nc1ncccc1CN1CCOCC1CC(=O)NCc1ccccn1 (stereo unspecified),47.6%
10,NC(=O)c1cc(CC2CCCN(Cc3cnccn3)CC2)ncn1 (stereo unspecified),-0.232%
11,COCCCNC(=O)c1cc(-c2cnc(N3CCOCC3)nc2)cn1C,38.1%
12,COCC1CN(CC2CC2)Cc2ncn(CC3CC3)c21 (stereo unspecified),13.5%
13,c1cnc(N2CCO[C@H]3CN(CC4CCCC4)C[C@H]32)cn1,42.1%
14,CCC(CNC(=O)c1ccc(C(N)=O)cc1)Oc1cccc(F)c1 (stereo unspecified),33.2%
15,CCOC(=O)c1c(NC(=O)CN2CCN(C(C)=O)CC2)sc2c1CCC2,14.2%
16,CCC[C@H]1CN(Cc2ccc(N(C)C)nc2)C[C@@H]1NC(=O)CCOC,62.2%
17,CCC1CCN(CCn2cnc3c(C)csc3c2=O)CC1,-7.25%
18,N#Cc1cc(F)ccc1CN1CCCCC1Cn1cccn1 (stereo unspecified),5.03%
19,Cc1cc(-c2cnc(N3CCNC(=O)C3)nc2-c2ccoc2C)on1,14.7%
20,CN(C)S(=O)(=O)N1CCN(c2cc(-n3cccc3)ncn2)CC1,14.4%
21,CCOC(=O)NC1CCCN(c2cncc(Br)c2)C1 (stereo unspecified),35.9%
22,CS(=O)(=O)NC[C@]12COC[C@H]1CN(CCc1ccccc1)C2,65.1%

row,Compound,INHIBITION
1,Cn1cccc1C(=O)N1C[C@@H](OCc2cccnc2)[C@H]2OCCC[C@H]21,41.3%
2,CC(c1ncc(-c2ccccc2)o1)N1CCN(C(=O)N(C)C)CC1 (stereo unspecified),48.2%
3,CCOCC1c2c(ncn2C)CCN1C(=O)c1ccoc1 (stereo unspecified),-3.17%
4,Cc1cccc(CN2C[C@@H]3CN(C(=O)c4ccsc4)C[C@@H]3C2=O)n1,23.6%
5,CN(C)C(C(=O)Nc1nccs1)c1c(F)cccc1Cl (stereo unspecified),50.8%
6,CN(Cc1ccsc1)C(=O)CN1CCCC1Cn1cccn1 (stereo unspecified),63.9%
7,CCc1nc(C)sc1CN1CC[C@](C)(O)[C@H](C)C1,48.5%
8,CC(=O)N1Cc2ccccc2C[C@H]1C(=O)N(C)Cc1ccccn1,40.7%
9,CC(=O)Nc1cc(C2CC2)nn1-c1nc(C)c(C)c(=O)[nH]1,72.4%
10,COc1ccc(CC(=O)NC2CCN(CC(F)F)CC2)cc1OC,14.4%
11,Cc1csc(CN2CCC[C@]3(C[C@@H](OCC4CC4)CO3)C2)n1,35.6%
12,CC(C)Cn1cc2nc(N3CCCC3)[nH]cc-2c1=O,47.4%
13,Cc1noc(C)c1C(=O)NCC(C)N1CCc2ccccc21 (stereo unspecified),13.6%
14,COc1cccc(CNc2cccnc2-n2cccn2)c1OC,17.3%
15,CC(NC(=O)c1cc(=O)n(C)c(=O)n1C)c1ccccc1-n1cccn1 (stereo unspecified),0.426%
16,Cc1ncsc1C(=O)NC1CCN(Cc2ccc(C(N)=O)cc2)CC1,-12.2%
17,O=C(Cc1ccsc1)N1CCC(c2ccncc2)CC1,45.2%
18,COc1c(C)cnc(CSc2nnc(C)s2)c1C,-40.3%
